Screening results: PubChem, National Center for Advancing Translational Sciences (NCATS)
Menin MLL FP TR: inhibitors of human menin-MLL interaction, mutant MLL peptide. O00255. Menin + Texas Red MLL mutant peptide, fluorescence polarization. Potency, µM (titrated, usually from 61.6 µM), for inactives: top-dose FP activity change, negative = inhibition, most hits filed as inhibitors. 0.23% of 270,000 active; active = well fitted inhibition curve with a large enough effect in the polarisation, with a control signal flat, not every such curve was filed as active; inconclusive = small, poorly fitted or top-dose-only effect, or effect the other way, or a change in a side signal; inactive = no such curve, though single readings can be large or run the other way; the % refers to the polarisation; also: potency is read from the fitted curve at half-maximal effect; % of control where 0% means no effect
Menin-MLL FL inh: menin-MLL binding inhibition, fluorescein peptide. AID 1766. Fluorescence polarization, fluorescein-MLL peptide displacement from menin. FP activity change, % at 61.4 µM. 290,000 tested, under 10 active; active = well fitted curve in the direction sought with a large enough effect in the polarisation, not every such curve was filed as active; inconclusive = small, poorly fitted or top-dose-only effect, or effect the other way, or a change in a side signal; inactive = no such curve, though single readings can be large or run the other way; the % refers to the polarisation; also: % of control where 0% means no effect
ClpP mod: qHTS Assay for Activators of ClpP; purified B. subtilis ClpP, FRET peptide cleavage, 20 min; Potency, µM (highest dose often 57.5 µM), for inactives: at the top dose activity change, negative = active; 1.9% of 340,000 active; active = well fitted falling curve with a large enough effect; inconclusive = small, poorly fitted or top-dose-only effect; inactive = no such curve, though single readings can be large or run the other way; also: potency is read from the fitted curve at half-maximal effect; the source files actives as falling curves though it sought activators and does not explain the sign; nearly all actives have a fitted effect of over 65% in size
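FRET quenching reversal measured ClpP activation: 10 microg/mL B. subtilis ClpP at pH 8 with the FRET-FV decapeptide, read at 430 nm after 320 nm excitation. The 20-min minus 0-min signal was scaled between DMSO/no-enzyme wells and ADEP (5.8 microM final).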
p53 reactivation: re-activators of mutant p53 | Potency, µM (doses to about 92.2 µM), without a hit: at the highest dose activity change, positive = activation, most hits filed as activators | 0.063% of 320,000 active | H1299 p53-A138V BP100-luciferase reporter, luminescence, 24 h; active = well fitted activation curve with a large enough effect; inconclusive = small, poorly fitted or top-dose-only effect; inactive = no such curve, though single readings can be large or run the other way; also: potency is read from the fitted curve at half-maximal effect; % of control where 0% means no effect; nearly all actives have a fitted effect of over 45% in size
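p53-null H1299 cells stably carrying temperature-sensitive p53-A138V and a BP100-luciferase reporter were pinned with compounds (4-point, 1:5 series) and held 24 hrs at 37 deg C. Luminescence was read 10 min after detection reagent.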
CXXC DNA block: blocks binding of human MLL CXXC domain to DNA. Q03164. MLL-CXXC / FITC-HOXA9 DNA fluorescence polarization. Potency, µM (doses to about 115 µM), without a hit: top-dose activity change, negative = inhibition, actives largely listed as inhibitors. 0.037% of 290,000 active. AID 2662; active = well fitted inhibition curve with a large enough effect in the polarisation, with a control signal flat, not every such curve was filed as active; inconclusive = small, poorly fitted or top-dose-only effect, or effect the other way, or a change in a side signal; inactive = no such curve, though single readings can be large or run the other way; the % refers to the polarisation; also: potency is read from the fitted curve at half-maximal effect
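Steps: dispense CXXC domain solution (7 uM) → pin compounds or unlabeled HOX-A9 DNA control → 5 min ambient → add FLSN-HOX-A9 solution (50 nM) → spin → 30 min ambient → fluorescence polarization. Tris pH 7.5/NaCl/DTT/BSA buffer.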
Active calls of the source: *; ? = inconclusive; · = no result shown; [ ] = dose if it differs, or a comment. The full list was thinned out, with hits kept by preference.

SMILES	Menin MLL FP TR	Menin-MLL FL inh	ClpP mod	p53 reactivation	CXXC DNA block
Cc1cc2n(n1)C(c1sccc1C)Nc1c(C)cccc1-2 (stereo not given)	3.2%	0.2	28.2µM*	-6.0%	-9.3%
Cc1ccc2nc(-c3ccc(NC(=O)c4ccc(S(C)(=O)=O)cc4)cc3)sc2c1	·	·	-10.6%	·	·
COc1ccc(C2Nc3ccccc3C(=O)N2Cc2ccccc2)cc1COc1ccc([N+](=O)[O-])cc1 (stereo not given)	·	·	-3.8%	·	·
Cc1cc(N2CCOCC2)nc2ccccc12	1.0%	2.7	25.1µM*	?	4.8%
O=C(Cn1c2[n+](c3ccccc31)CC(O)CS2)c1ccccc1 (stereo not given)	13.3%	2.6	3.16µM*	-0.7%	9.1%
COc1ccc(C2NC(=O)NC3=C2CCc2ccccc23)cc1 (stereo not given)	-0.4%	2.9	15.8µM*	0.9%	7.3%
N#Cc1ccc(NCCNCC(=O)N2N=CCC2C#N)nc1 (stereo not given)	-5.4%	-6.7	·	·	·
COc1ccc(-c2nnc(-c3ccc(N(C)C)cc3)o2)cc1	24.4%	0.7	?	·	4.2%
CCc1ccc(-n2nc(CO)c(C(=O)NCCOC)n2)cc1	·	·	12.6µM*	·	·
CCOC(=O)N/N=C1/C[C@@H](O)[C@@H](O)[C@@H]2[C@@H]3C(=O)N(c4cccc(Oc5ccccc5)c4)C(=O)[C@H]3CC[C@@H]12	-17.4%[11.7 µM]	4.9[11.7 µM]	·	·	·
COC(=O)C1=C(C(=O)OC)[C@@H]2N(Cc3ccccc3)c3ccccc3[C@@]23C[C@@H](C(=O)OC)N(S(=O)(=O)c2cccs2)C3=N1	-9.0%[11.7 µM]	-0.6[11.7 µM]	·	·	·
CCCCN(Cc1cc2cc(OC)ccc2[nH]c1=O)C(=O)c1ccccn1	-20.3%	0.8	20µM*	2.2%	5.3%
COc1cccc(-c2ccc3ncnc(NCc4cnc(C)cn4)c3c2)c1	-14.3%	-1.9	·	·	·
CCCOc1ccccc1-c1nc2c([nH]1)c(=O)[nH]c(=O)n2C	3.5%	3.1	31.6µM*	-9.9%	7.5%
Cc1cc(=O)oc2cc(OCC(=O)N3CCCC(C)C3)ccc12 (stereo not given)	-2.7%	3.3	31.6µM*	-4.3%	-14.8%
O=c1[nH]c2ccccc2c2nc3ccccn3c12	?	-2.8	?	?	-16.7%
COC(=O)C[C@H]1c2ccccc2C2=C(C[C@@H](C)[C@H]3C(=O)NC(=O)[C@@H]23)N1C(=O)OC	0.8%[11.7 µM]	0.0[11.7 µM]	·	·	·
Cc1nn(C)c(Cl)c1CN1CCCC(C(=O)Nc2ccc(-c3cscn3)cc2)C1 (stereo not given)	·	·	25.1µM*	-30.8%	7.8%
Cc1ccc(C)c(S(=O)(=O)c2c(N)n(/N=C/c3ccco3)c3nc4ccccc4nc23)c1	53.6%	?	7.94µM*	-7.1%	11.6%
C(=N\C(/N=C/c1ccco1)c1ccco1)/c1ccco1	-3.4%	3.6	15.8µM*	5.2%	-3.3%
CC[N+](CC)(CC)c1ccc(/C=C/c2ccc3ccccc3n2)cc1	·	·	-1.7%	·	·
C[N+]1(CC(=O)c2ccc(O)c(O)c2)CCOCC1	·	·	-3.0%	·	·
COCCNC(=O)CSCc1nc(-c2ccc(SC)cc2)oc1C	?	1.3	25.1µM*	-2.3%	0.3%
Cc1noc(C)c1S(=O)(=O)N1CCc2nc(COc3ccccc3)c3c(c2C1)CO[C@@H](C)C3	-11.8%[11.7 µM]	0.6[11.7 µM]	·	·	·
CCCNC(=O)c1oc2ccc3c(c2c1C)C(=O)CC(C)(C)O3	·	2.3	28.2µM*	?	-1.8%
SMILES	Menin MLL FP TR	Menin-MLL FL inh	ClpP mod	p53 reactivation	CXXC DNA block
Cn1c(-c2ccc3nc(N)sc3c2)nc2cc(N)ccc21	-0.2%	2.2	10µM*	10.6%	0.8%
Cc1cc[n+](CC#N)cc1	·	·	-0.1%	·	·
Cc1cc(S(=O)(=O)N2CCOCC2)ccc1OCC(=O)Nc1ccc(F)c(Cl)c1	-13.0%	4.6	·	6.7%	2.2%
COc1cc2cc(CN(Cc3cccnc3)C(=O)NCc3ccccc3)c(=O)[nH]c2cc1OC	-27.7%	0.1	25.1µM*	-2.3%	-10.5%
COc1ccccc1CNC(=O)c1cc2cccc3c2n1CC(C)S3 (stereo not given)	·	·	31.6µM*	·	·
CCOc1ccc(NC(=O)c2cnn(-c3ccc(C)c(C)c3)c2C2CCN(C(=O)OC(C)(C)C)CC2)cc1	·	·	0.5%	·	·
Cc1ccc(CNc2cnccn2)cc1	22.0%	1.0	14.1µM*	2.4%	2.6%
CN(C)CCN(CC1CCCN(Cc2ccccc2F)C1)C(=O)c1ccc(F)cc1 (stereo not given)	-1.0%	-5.8	·	20µM*	-6.6%
COCc1cc(C)nc2sc(C(=O)Nc3nccs3)c(N)c12	-0.4%[11.7 µM]	1.7	-2.4%	4.0%	-4.9%
COc1ccc2cc(-c3nc4ccc(C(=O)O)cc4[nH]3)c(=O)oc2c1	·	·	4.1%	·	·
COC(=O)c1ccn(C(=O)c2ccc(Cl)cc2)n1	14.4%	-3.4	28.2µM*	·	9.8%
CN1C=CC2=C(C#N)C(N)C(C#N)(C#N)C(c3ccccc3)C2C1 (stereo not given)	-17.8%	?	28.2µM*	3.2%	-0.3%
CCOP(=O)(OCC)c1nc(-c2cccc3ccccc23)oc1N1CCCCC1	-19.3%	2.2	4.1%	-1.4%	1.7%
COc1ccc(OCc2ccc(-c3nc(C#N)c(NCc4ccccc4)o3)o2)cc1	·	·	11.2µM*	·	·
COc1ccc(-c2nc3cnc(N4CCOCC4)nc3n(-c3ccc(OC)cc3)c2=O)cc1	-5.0%	?	·	·	·
COC(=O)c1ccccc1S(=O)(=O)N(Cc1cc2ccc(OC)cc2[nH]c1=O)CC1CCCO1 (stereo not given)	3.6%	-1.3	28.2µM*	-0.5%	-4.0%
CCCCN(CC)CCCNC(=O)CCN1N=C(c2ccc(OC)cc2)CCC1=O	·	·	-3.9%	·	·
Nc1nnc(SCC(=O)NCCOc2ccccc2)s1	-12.6%	1.0	25.1µM*	11.7%	-7.4%
O=C1c2ccccc2NC(c2c(Cl)cccc2Cl)N1Cc1ccccc1 (stereo not given)	?	4.8	31.6µM*	3.8%	-12.8%
CCN1CCc2c(sc3c2c(NCc2ccco2)nc2nnnn23)C1	-10.9%	?	12.6µM*	-1.8%	4.5%
